For 22 molecules, growth results are on record in PubChem BioAssay (NCI).

Structures are written as SMILES. Values joined by “and” are separate entries in the source; they are usually repeats but may differ in a detail not shown here. Identical values can stand only once. This is part of a sample that, as a whole, favours compounds with a hit. Of some 83,000 tested, about 20% had one in any assay.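 Assay: single dose, 48 h. Readout: percent growth (0 = no net growth; negative = cell death). Active: <10.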 Active and inactive are the calls of the source.

What all share (assay): NCI-60 one-dose screen, 48 h (100 = growth as untreated, 0 = no growth, -100 = all killed)
Holding throughout (conditions): 10 µM unless noted

Test [1] has as its system NCI-H23 lung.
For test [2], the system named is NCI-H226 lung.
Test [3] has as its system NCI-H322M lung.
For test [4], the system named is HOP-62 NSCLC.
Test [5] concerns NCI-H460 lung.
In test [6] the test system is HOP-92 NSCLC.
The subject of test [7] is NCI-H522 lung.
The test system of test [8] is A549/ATCC NSCLC.
The subject of test [9] is 786-0 renal.
Test [10] has as its system COLO 205 colon.

Take `COc1cc2c(cc1OC)[C@@H]1C(=O)c3ccc4c(c3O[C@@H]1CO2)C[C@H](C(C)C)O4`: the growth is 34.2% (inactive) in [1]; 62.8% (inactive) in test [2]; 82.1% (inactive) in [3]; 63.6% (inactive) in test [4]; 51.5% (inactive) in test [5]; 57.3% (inactive) in test [6]. Also, the growth was 30.5% (inactive) in [7], 65.5% (inactive) in test [8], 60.2% (inactive) in test [9] and 82.4% (inactive) in [10].
For the molecule `Clc1ccc(COC(Cn2ccnc2)c2ccc(Cl)cc2Cl)c(Cl)c1` (stereo not given), the growth was 40.6% (inactive) and 25.2% (inactive) in test [1]; 68.3% (inactive) and 75.9% (inactive) in test [2]; 94.1% (inactive) and 85.6% (inactive) in [3]; 71.3% (inactive) and 84.9% (inactive) in test [4]; 56.8% (inactive) and 55.9% (inactive) in [5]; -1.54% (active) and 14.5% (inactive) in test [6]. The growth in test [7] was 39% (inactive) and 41.5% (inactive); in test [8], 37.3% (inactive) and 12.5% (inactive); in test [9], 48.9% (inactive) and 49.6% (inactive); in [10], 57.2% (inactive) and 57.9% (inactive).
Regarding `O=C1NC(=O)C(=Cc2ccccc2)C(=O)N1`, the growth is 98.5% (inactive) and 102% (inactive) in test [1]; 96.1% (inactive) and 101% (inactive) in test [2]; 106% (inactive) and 105% (inactive) in test [3]; 94.9% (inactive) and 92.6% (inactive) in test [4]; 127% (inactive) and 105% (inactive) in test [5]; 85.9% (inactive) and 109% (inactive) in [6]. In addition, the growth is 96.1% (inactive) and 94.5% (inactive) in test [7]; 101% (inactive) and 91.4% (inactive) in test [8]; 102% (inactive) and 107% (inactive) in [9]; 135% (inactive) and 109% (inactive) in test [10].
Turning to `C[C@]12C[C@H](c3ccoc3)OC(=O)[C@H]1CC[C@@]1(C)[C@@H]2[C@H]2C=C[C@]1(O)C(=O)O2`, the growth in [1] was 102% (inactive); in test [2] it was 101% (inactive); in test [3], 79.1% (inactive); in test [4], 104% (inactive); in test [5], 108% (inactive); in test [6] it was 81.3% (inactive). Besides, the growth in test [7] was 68.1% (inactive); in test [8], 84.5% (inactive); in test [9] it was 91.9% (inactive); in test [10], 104% (inactive).
Regarding `Cc1cc(NC(=O)NCCCOc2ccc(N3C(N)=NC(N)=NC3(C)C)cc2Cl)ccc1S(=O)(=O)F`, the growth in test [1] was 24.1% (inactive); in test [2], 55.7% (inactive); in test [3] it was 54.2% (inactive); in test [4] it was 51.9% (inactive); in test [5] it was 13.6% (inactive); in test [6], 74.6% (inactive). Further, the growth in [7] is 7.9% (active); in test [8], 14.7% (inactive); in [9], 40.1% (inactive); in test [10], 27.9% (inactive).
Consider `O=Cc1cn(Cc2ccccc2)c2ccccc12`, for which the growth is 80.1% (inactive) in test [1]; 28.2% (inactive) in test [2]; 86% (inactive) in test [3]; 65.8% (inactive) in test [4]; 20.9% (inactive) in test [5]; 74.4% (inactive) in test [6]. In addition, the growth was 121% (inactive) in test [7], 76.6% (inactive) in test [8], 87.6% (inactive) in test [9] and 15.4% (inactive) in test [10].
Turning to `CC(C)COC(=O)Cc1ccccc1`, the growth in [1] was 106% (inactive); in test [2], 99.4% (inactive); in test [3], 104% (inactive); in test [4] it was 101% (inactive); in [5], 109% (inactive); in test [6] it was 95.1% (inactive). Also, the growth in test [7] was 99% (inactive); in test [8], 105% (inactive); in [9] it was 104% (inactive); in [10], 106% (inactive).
As to `CC[C@H](C)[C@H](NC(=O)c1ncccn1)C(=O)N(C)[C@H](C[C@@H](OC(C)=O)c1nc(C(=O)N[C@@H](Cc2ccccc2)C[C@H](C)C(=O)OC)cs1)C(C)C`, the growth in [1] was 40.9% (inactive); in test [2], 51.2% (inactive); in [3], 42% (inactive); in [4] it was 22.8% (inactive); in test [5], 10.8% (inactive); in test [6], 33.5% (inactive). The growth in test [7] was 0.376% (active); in [8] it was 32.9% (inactive); in test [9] it was 38.5% (inactive); in test [10] it was 4.56% (active).
`C[C@]12CC[C@H]3[C@@H](CC=C4c5nc(N)sc5CC[C@@]43C)[C@@H]1CC[C@@H]2O`: the growth in [1] was 98.4% (inactive); in test [2] it was 97.1% (inactive); in test [3] it was 108% (inactive); in [4], 100% (inactive); in [5] it was 96% (inactive); in test [6], 105% (inactive). Further, the growth in test [7] is 89.7% (inactive); in test [8], 94.5% (inactive); in test [9], 100% (inactive); in test [10], 113% (inactive).
Take `C[N+]1(CC#CC[N+]2(C)CCCC2)CCCC1`: the growth in [1] was 111% (inactive); in [2] it was 91.1% (inactive); in test [3], 99.8% (inactive); in test [4] it was 105% (inactive); in test [5] it was 106% (inactive); in [6], 90.6% (inactive). In addition, the growth in test [7] is 99.5% (inactive); in test [8], 107% (inactive); in test [9], 99.2% (inactive); in [10], 103% (inactive).
Turning to `C[C@@H]1C/C=C\C(=O)O[C@H](/C=C/C#C/C=C/C(C)(C)[C@@H](O)c2cccc(O)c2Br)[C@@H](C)/C=C/[C@H](C)C[C@H](OC(N)=O)C1`, the growth in test [1] is 40.6% (inactive); in [2], 20.1% (inactive); in test [3], 54.1% (inactive); in [4], 13.1% (inactive); in test [5], 17.1% (inactive); in test [6], 9.34% (active). For the same molecule, the growth was 16.7% (inactive) in test [7], 28.5% (inactive) in test [8], 37.2% (inactive) in test [9] and -26.1% (active) in test [10].
With `C[C@]12CCc3sc(Nc4ccc(O)cc4)nc3C1=CC[C@@H]1[C@@H]2CC[C@]2(C)C(=O)CC[C@@H]12`, the growth was 70.2% (inactive) in test [1]; 103% (inactive) in [2]; 93.4% (inactive) in test [3]; 92.7% (inactive) in [4]; 65.6% (inactive) in test [5]; 126% (inactive) in [6]. The growth in test [7] was -55.2% (active); in [8], 79.3% (inactive); in test [9] it was -3.03% (active); in [10], 38.5% (inactive).
Regarding `CSc1cc(/C=C(\C)[C@@H]2C[C@@H]3O[C@]3(C)CCC[C@H](C)[C@H](O)[C@@H](C)C(=O)C(C)(C)[C@@H](O)CC(=O)O2)n(CCNC(=O)OC(C)(C)C)n1`, the growth is 61.4% (inactive) in test [1]; 82.7% (inactive) in test [2]; 77.2% (inactive) in [3]; 68.7% (inactive) in [4]; 29.6% (inactive) in [5]; 70.3% (inactive) in test [6]. The growth in test [7] was 63.1% (inactive); in test [8], 55.2% (inactive); in test [9], 66.6% (inactive); in [10], 30.5% (inactive).
As for `O=c1[nH]c(=O)[nH]c(=O)[nH]1`, the growth in test [1] is 97.9% (inactive); in test [2] it was 122% (inactive); in [3], 104% (inactive); in test [4] it was 85.2% (inactive); in test [5], 111% (inactive); in [6] it was 113% (inactive). Besides, the growth was 95.5% (inactive) in test [7], 108% (inactive) in [8], 96.9% (inactive) in test [9] and 115% (inactive) in test [10].
Regarding `Cc1ccc(S(=O)(=O)n2cc([C@@]3(O)C[C@H](CSC#N)OC3=O)c3ccccc32)cc1`, the growth in test [1] was 82% (inactive); in test [2] it was 85.3% (inactive); in test [3] it was 106% (inactive); in test [4], 100% (inactive); in test [5] it was 86.3% (inactive); in [6], -28.2% (active). The growth was 86.3% (inactive) in test [7], 70.6% (inactive) in test [8], 95.6% (inactive) in test [9] and 59.2% (inactive) in [10].
Turning to `CCCCCCCCCCCCCCCC[n+]1ccccc1`, the growth was -38.3% (active) and -24.8% (active) in test [1]; -77.3% (active) and -0.958% (active) in test [2]; 11.4% (inactive) and 40.2% (inactive) in [3]; -84.4% (active) and -49.3% (active) in test [4]; -88.3% (active) and -83.1% (active) in test [5]; -48.4% (active) and -41.7% (active) in test [6]. For the same molecule, the growth was -57.3% (active) and -67.7% (active) in test [7]; -61.4% (active) in [8]; -73% (active) and -92.8% (active) in test [9]; -77.6% (active) and -71.5% (active) in test [10].
For `COC12CC3C4=CCOC5CC(=O)N6c7ccccc7C1(CCN2C4)C6C53` (stereo not given), the growth was 102% (inactive) in [1]; 103% (inactive) in test [2]; 109% (inactive) in [3]; 99.1% (inactive) in test [4]; 109% (inactive) in [5]; 102% (inactive) in [6]. The growth is 89.9% (inactive) in [7], 91.2% (inactive) in [8], 99.1% (inactive) in [9] and 105% (inactive) in [10].
On to `C#COc1cccc(Nc2ncnc3cc(NC(=O)CF)ccc23)c1`, for which the growth in [1] is 81.4% [6.25 µM] (inactive); in test [2], 83.4% [6.25 µM] (inactive); in test [3] it was 70.5% [6.25 µM] (inactive); in [4], 30.3% [6.25 µM] (inactive); in test [5], 21.4% [6.25 µM] (inactive); in test [6], 47.7% [6.25 µM] (inactive). Also, the growth in test [7] is -25.3% [6.25 µM] (active); in test [8], 40% [6.25 µM] (inactive); in [9] it was 30.7% [6.25 µM] (inactive); in test [10], 13.2% [6.25 µM] (inactive).
For the molecule `O=[N+]([O-])c1cc(Cl)c(Cl)c([N+](=O)[O-])c1Cl`, the growth in test [1] was 85.6% (inactive); in test [2], 81.4% (inactive); in test [3], 123% (inactive); in test [4] it was 119% (inactive); in test [5], 99.7% (inactive); in test [6] it was 74.9% (inactive). Further, the growth in [7] is -86.7% (active); in test [8], 92.5% (inactive); in [9], 114% (inactive); in [10] it was -23.8% (active).
`O=S(=O)(F)c1cccc(Cl)c1C[P+](c1ccccc1)(c1ccccc1)c1ccccc1`: the growth in test [1] was 108% (inactive); in [2] it was 93.4% (inactive); in test [3], 97.9% (inactive); in test [4], 93.3% (inactive); in test [5] it was 106% (inactive); in test [6] it was 91.3% (inactive). Besides, the growth in [7] is 88.8% (inactive); in test [8], 93.9% (inactive); in test [9], 104% (inactive); in test [10], 99.9% (inactive).
With `Oc1cc(N2CC2)c(O)cc1N1CC1`, the growth in test [1] is -37.9% (active); in test [2], -16.4% (active); in test [3], 20.4% (inactive); in test [4], -12.8% (active); in test [5], -14.6% (active); in [6] it was 5.86% (active). Also, the growth in test [7] is -74.7% (active); in test [8], -1.9% (active); in [9], 22.3% (inactive); in test [10], -72.7% (active).
For `CC(C)CCC1C(=O)NC(=O)NC1=O`, the growth in test [1] is 99.4% (inactive); in test [2], 116% (inactive); in [3], 94.4% (inactive); in test [4], 87.4% (inactive); in test [5], 97.7% (inactive); in test [6], 109% (inactive). For the same molecule, the growth is 79.4% (inactive) in [7], 78.5% (inactive) in [8], 104% (inactive) in [9] and 100% (inactive) in test [10].
